# This is one part of the list. Values without a mark were called inactive.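 How the source made its calls: active means fluorescence interference ratio at or above 1.2, signal boosting, or at or below 0.8, signal quenching; inactive means ratio between 0.8 and 1.2.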
# Assay: signal quenchers or enhancers, Cy5-oligo/SSB – biochemical, E. coli SSB, selected ChemBridge compounds, artefact control for HCV NS3 helicase inhibitor project (AID 720487);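 further: ratio of compound well signal to mean negative control signal so 1 means no effect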
# Settings: Cy5-dT15/E. coli SSB fluorescence interference; at 100 µM; actives lie on both sides
smiles,measurement,value
CCOc1cc(C=C2C(=O)NC(=O)NC2=O)cc(Br)c1OCCOc1ccccc1C,fluorescence interference ratio,0.894

# Source: PubChem BioAssay AID720487 (Milwaukee Institute for Drug Discovery, 2013)
